According to PubChem BioAssay AID1159580 (chemical genetic matrix, 2015):
Among all 5,500 compounds or so, about 2,000 (36%) were called active. Roughly 18% stayed inconclusive and do not appear here. Rule as the data show it: active = normalized growth mostly below about 0.91 (no sharp cut-off); inconclusive = no clear call, values can overlap the other calls; inactive = mostly above about 0.92. The list shows a part of the results.

Assay: chemical genetic growth profiling, strain panel (AID 1159580);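 also: tested at 20 µM; growth read once vehicle control cultures reached saturation at 30 °C; 1 = growth at the plate median or of vehicle wells; lower values mean less growth of the strain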
Conditions: S. cerevisiae deletion strains, growth OD

Measured: normalized growth

OC(Cn1cncn1)(Cn1cncn1)c1ccc(F)cc1F
active: locus YDR137W, strain rgp1, hits give low values 0.508
inactive: locus YAL013W, strain DEP1, hits give low values 0.968 | locus YAL021C, strain ccr4, hits give low values 0.972 | locus YAL026C, strain drs2, hits give low values 0.911 | locus YAL030W, strain snc1, hits give low values 1 | locus YBL061C, strain skt5, hits give low values 0.995 | locus YBR009C, strain hhf1, hits give low values 0.998 | locus YBR021W, strain FUR4, hits give low values 0.936 | locus YBR023C, strain chs3, hits give low values 1.01 | locus YBR171W, strain sec66, hits give low values 0.971 | locus YBR229C, strain ROT2, hits give low values 1 | locus YBR231C, strain swc5, hits give low values 0.981 | locus YBR279W, strain paf1, hits give low values 1 | locus YCL011C, strain gbp2, hits give low values 1.01 | locus YCL016C, strain dcc1, hits give low values 0.987 | locus YCL029C, strain bik1, hits give low values 0.984 | locus YCL061C, strain MRC1, hits give low values 0.987 | locus YCL069W, strain vba3, hits give low values 1 | locus YCR088W, strain abp1, hits give low values 1.01 | locus YDL005C, strain med2, hits give low values 0.966 | locus YDL035C, strain GPR1, hits give low values 0.991 | locus YDL040C, strain nat1, hits give low values 1 | locus YDL074C, strain BRE1, hits give low values 1.03 | locus YDL101C, strain DUN1, hits give low values 0.993 | locus YDL134C, strain PPH21, hits give low values 1 | locus YDL185W, strain tfp1, hits give low values 0.948 | locus YDL192W, strain arf1, hits give low values 0.998 | locus YDR001C, strain nth1, hits give low values 1.01 | locus YDR069C, strain doa4, hits give low values 0.971 | locus YDR101C, strain arx1, hits give low values 1 | locus YDR150W, strain NUM1, hits give low values 0.985 | locus YDR159W, strain sac3, hits give low values 0.956 | locus YDR162C, strain NBP2, hits give low values 0.971 | locus YDR195W, strain ref2 1.1 | locus YDR297W, strain sur2, hits give low values 1 | locus YDR318W, strain mcm21, hits give low values 0.986 | locus YDR334W, strain swr1, hits give low values 0.996 | locus YDR335W, strain msn5, hits give low values 1.01 | locus YDR388W, hits give low values 1 | locus YDR392W, strain spt3, hits give low values 0.853 | locus YDR502C, strain sam2, hits give low values 0.992 | locus YEL003W, strain gim4, hits give low values 0.999 | locus YEL037C, strain rad23, hits give low values 1 | locus YEL061C, strain CIN8 (second series), hits give low values 1.01 | locus YEL061C, strain CIN8, hits give low values 0.993 | locus YER015W, strain faa2, hits give low values 1.01 | locus YER016W, strain bim1, hits give low values 1 | locus YER110C, hits give low values 0.974 | locus YER111C, strain swi4, hits give low values 0.999 | locus YER155C, strain BEM2 (second series), hits give low values 0.99 | locus YER155C, strain BEM2, hits give low values 1 | locus YER167W, strain BCK2, hits give low values 1.01 | locus YFR010W, strain ubp6, hits give low values 0.982 | locus YGL078C, strain dbp3, hits give low values 0.997 | locus YGL086W, strain mad1, hits give low values 0.997 | locus YGL167C, strain pmr1, hits give low values 1 | locus YGL173C, strain kem1, hits give low values 1.01 | locus YGL227W, strain vid30, hits give low values 1.01 | locus YGL240W, strain doc1, hits give low values 0.995 | locus YGL248W, strain PDE1, hits give low values 1.02 | locus YGL253W, strain hxk2, hits give low values 0.99 | locus YGR078C, strain PAC10, hits give low values 1.02 | locus YGR135W, strain pre9, hits give low values 0.979 | locus YGR252W, strain gcn5, hits give low values 1 | locus YHR013C, strain ard1, hits give low values 0.957 | locus YHR027C, strain rpn1, hits give low values 1.01 | locus YHR030C, strain SLT2, hits give low values 0.987 | locus YHR079C, strain IRE1 (second series), hits give low values 0.985 | locus YHR094C, strain hxt1, hits give low values 1.01 | locus YHR129C, strain ARP1, hits give low values 1 | locus YHR142W, strain chs7, hits give low values 1 | locus YHR200W, strain rpn10, hits give low values 0.961 | locus YIL066C, strain RNR3, hits give low values 1 | locus YIL073C, strain SPO22, hits give low values 0.943 | locus YIL125W, strain kgd1, hits give low values 1.01 | locus YIR030C, strain dcg1, hits give low values 0.997 | locus YJL092W, strain hpr5, hits give low values 0.998 | locus YJL095W, strain BCK1 (second series), hits give low values 1 | locus YJL095W, strain BCK1, hits give low values 1.07 | locus YJL115W, strain asf1, hits give low values 0.996 | locus YJL129C, strain trk1, hits give low values 1.06 | locus YJL134W, strain LCB3, hits give low values 0.994 | locus YJL154C, strain vps35, hits give low values 1.01 | locus YJL164C, strain tpk1, hits give low values 0.992 | locus YJL166W, strain qcr8, hits give low values 1 | locus YJL168C, strain set2, hits give low values 0.992 | locus YJL187C, strain SWE1 (second series), hits give low values 1.03
